# IDE exosite FP: exo-site inhibitors of human insulin-degrading enzyme. P14735. purified IDE, FL-6b probe fluorescence polarization; hits give low values. 17,000 tested, 6.3% active. z-score at 20 µM;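 active = z-score of -3 or lower, meaning strong loss of probe binding signal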;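 note: His-tagged human IDE residues 42-1019 made in E. coli with 30 nM FL-6b probe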
# Target sequence (P14735 42-1019 limits assumed): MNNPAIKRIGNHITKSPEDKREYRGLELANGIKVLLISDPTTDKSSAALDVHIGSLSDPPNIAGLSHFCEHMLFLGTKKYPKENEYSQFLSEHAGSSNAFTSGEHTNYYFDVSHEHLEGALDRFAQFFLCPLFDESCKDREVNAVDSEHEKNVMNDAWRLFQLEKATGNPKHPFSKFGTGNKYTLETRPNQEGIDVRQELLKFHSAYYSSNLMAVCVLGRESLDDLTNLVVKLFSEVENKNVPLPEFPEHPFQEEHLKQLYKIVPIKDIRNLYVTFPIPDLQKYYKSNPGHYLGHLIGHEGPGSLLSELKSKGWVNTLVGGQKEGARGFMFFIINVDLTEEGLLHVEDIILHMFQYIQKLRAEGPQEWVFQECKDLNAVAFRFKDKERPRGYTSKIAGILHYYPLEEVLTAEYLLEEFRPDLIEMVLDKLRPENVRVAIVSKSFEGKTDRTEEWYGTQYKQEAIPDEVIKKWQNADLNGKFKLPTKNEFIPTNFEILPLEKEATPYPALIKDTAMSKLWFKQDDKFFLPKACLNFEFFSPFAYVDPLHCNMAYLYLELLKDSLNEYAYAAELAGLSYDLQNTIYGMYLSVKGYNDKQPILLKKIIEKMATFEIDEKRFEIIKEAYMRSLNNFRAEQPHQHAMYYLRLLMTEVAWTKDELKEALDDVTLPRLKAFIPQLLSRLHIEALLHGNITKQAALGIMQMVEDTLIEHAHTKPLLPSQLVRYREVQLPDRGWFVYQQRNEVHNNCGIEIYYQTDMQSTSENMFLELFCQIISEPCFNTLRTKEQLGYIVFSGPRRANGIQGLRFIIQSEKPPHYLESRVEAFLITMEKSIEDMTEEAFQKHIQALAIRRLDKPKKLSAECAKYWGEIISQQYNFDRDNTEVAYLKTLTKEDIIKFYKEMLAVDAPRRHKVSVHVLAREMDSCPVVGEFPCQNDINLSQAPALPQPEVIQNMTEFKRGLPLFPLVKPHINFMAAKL
# Active calls of the source: *; ! = not active in a repeat. This is one part of a sample in which hits are shown more often than they occur.
SMILES,IDE exosite FP
COc1cccc(-c2ccc([C@H]3[C@@H](CO)N(C(=O)c4ccccn4)[C@H]3C#N)cc2)c1,-5.9*
COCC#Cc1ccc([C@@H]2[C@H](C#N)N(C(=O)Cc3ccccc3)[C@H]2CO)cc1,-0.27
CC(C)(O)C#Cc1ccc([C@@H]2[C@H]3CN(S(C)(=O)=O)CCCCN3[C@H]2CO)cc1,-0.9
COc1ccc(-c2ccc([C@@H]3[C@@H](CO)N4C(=O)CN(C(=O)NC(C)C)C[C@H]34)cc2)cc1,-2.7
O=C(C1CCCCC1)N1CC(=O)N2[C@@H](CO)[C@@H](c3ccc(C#Cc4cccc(F)c4)cc3)[C@@H]2C1,-4.5*
O=C(CN1CCOCC1)N1CCCCN2[C@H](CO)[C@@H](c3ccc(C#Cc4ccccc4F)cc3)[C@H]2C1,-3.9*
CO[C@H](CN(C)C(=O)c1ccccc1F)[C@@H](C)CN([C@H](C)CO)S(=O)(=O)c1ccc(F)cc1,1.4
CC(=O)N1CC(=O)N2[C@H](CO)[C@H](c3ccc(-c4ccncc4)cc3)[C@@H]2C1,-0.02
Cc1cccc(-c2ccc([C@@H]3[C@@H](CO)N4CCCCN(S(=O)(=O)c5cccc(C)c5)C[C@@H]34)cc2)c1,-9.8*
COc1cccc(-c2ccc([C@@H]3[C@@H](CO)N4CCCCN(S(=O)(=O)c5cccs5)C[C@H]34)cc2)c1,0.67
C/C=C/c1ccc([C@H]2[C@@H](CO)N(S(C)(=O)=O)[C@@H]2CN(CCC)C(C)=O)cc1,-0.025
Cc1ccccc1-c1ccc([C@H]2[C@H]3CN(C(=O)Cc4ccccn4)CC(=O)N3[C@H]2CO)cc1,-8.9*
CN1C(=O)c2cc(NC(=O)Cc3cccs3)ccc2OC[C@@H]2O[C@H](CC(=O)N[C@@H]3CCN(Cc4ccccc4)C3)CC[C@@H]21,-0.95
COc1cccc(-c2ccc([C@@H]3[C@H]4CN(C(=O)C5CC5)CC(=O)N4[C@H]3CO)cc2)c1,-11*
N#C[C@@H]1[C@H](c2ccc(C3=CCCCC3)cc2)[C@H](CO)N1C(=O)CN1CCOCC1,-0.23
COc1ccc2c3c(n(C)c2c1)[C@H](CO)N(C)CC31CCN(C(=O)c2ccccc2F)CC1,-0.95
CC(C)(O)C#Cc1ccc([C@@H]2[C@H](CO)N3CCCCN(C(=O)c4cccnc4)C[C@@H]23)cc1,0.94
COc1ccccc1C(=O)Nc1ccc2c(c1)C(=O)N(C)C[C@@H](OC)[C@H](C)CN(C(C)=O)[C@H](C)CO2,-1.4
COc1ccccc1NC(=O)N1CCCCN2[C@H](C1)[C@@H](c1ccc(-c3cccc(C)c3)cc1)[C@@H]2CO,-2.6
CC(=O)NC[C@H]1[C@@H](c2ccc(-c3cccc(F)c3)cc2)[C@@H](CO)N1C(=O)C1CC1,-0.88
Cc1ccccc1-c1ccc([C@H]2[C@H]3CN(C(=O)Nc4ccccc4)CCCCN3[C@H]2CO)cc1,0.8
OC[C@H]1[C@@H](c2ccc(C#Cc3ccccc3F)cc2)[C@H]2CN(Cc3cncnc3)CCCCN21,-2.1
O=C1CCCc2cnnn2COCCN1,-0.5
COc1ccc(CN2CC3(CN(C(=O)Cc4ccccc4)C3)c3c([nH]c4cc(OC)ccc34)[C@@H]2CO)cc1,-1.7
O=C(c1ccc(F)cc1)N1CC(=O)N2[C@@H](CO)[C@H](c3ccc(C#CCC4CCCC4)cc3)[C@@H]2C1,0.64
SMILES,IDE exosite FP
C[C@@H]1CN([C@@H](C)CO)C(=O)c2c(c3ccccc3n2C)-c2ccccc2CO[C@@H]1CN(C)C(=O)NC1CCCCC1,-0.51
Cc1ccccc1-c1ccc([C@@H]2[C@H](CO)N3CCCCN(C(=O)Nc4cccc(F)c4)C[C@@H]23)cc1,0.19
CN(C[C@@H]1N[C@H](CO)[C@@H]1c1ccc(C#CCC2CCCC2)cc1)S(C)(=O)=O,0.11
COCC(=O)N1CC(=O)N2[C@@H](CO)[C@@H](c3ccc(C#CC4CC4)cc3)[C@@H]2C1,-0.069
COc1ccc(C#Cc2ccc([C@@H]3[C@H]4CN(C(=O)C5CCOCC5)CC(=O)N4[C@H]3CO)cc2)cc1,3.4
O=C(O)[C@@H]1[C@@H](CO)[C@@H]2Cn3c(ccc(-c4cccc(F)c4)c3=O)[C@@H]2N1C(=O)c1ccccn1,0.53
COc1ccc(NC(=O)N2CC(=O)N3[C@H](CO)[C@H](c4ccc(Br)cc4)[C@H]3C2)cc1,-0.56
C/C=C/c1ccc([C@@H]2[C@@H](CO)N3C(=O)CN(C(=O)c4cnccn4)C[C@@H]23)cc1,1.2
O=C(c1cccnc1)N1CC(=O)N2[C@H](CO)[C@H](c3ccc(C#CCC4CCCC4)cc3)[C@@H]2C1,3.4
C[C@@H]1CCCCO[C@@H](CN(C)C(=O)Cc2ccccc2)[C@@H](C)CN([C@@H](C)CO)C(=O)c2cc(NS(C)(=O)=O)ccc2O1,1.2
CO[C@@H]1CC[C@H]2CCOc3ccc(C#N)cc3C(=O)N(C)[C@@H](C)C(=O)N(C)C[C@@H]1O2,2.3
C[C@@H](NC(=O)C[C@@H]1CC[C@H]2[C@H](COc3ccc(NS(=O)(=O)c4ccc(Cl)cc4)cc3C(=O)N2C)O1)c1ccccc1,-0.68
COc1ccc(-c2ccc([C@H]3[C@@H](CO)N4C(=O)CN(C(=O)C5CCCC5)C[C@@H]34)cc2)cc1,-2.5
CC(C)NC(=O)N1CC(=O)N2[C@H](CO)[C@H](c3ccc(C#CCN(C)C)cc3)[C@@H]2C1,2.6
C[C@H](CO)N1C[C@H](C)[C@@H](CN(C)C(=O)NC2CCCC2)Oc2cc(-c3cncnc3)ccc2S1(=O)=O,-0.32
COc1ccc(C#Cc2ccc([C@H]3[C@H]4CN(Cc5ccncc5)CCCCN4[C@H]3CO)cc2)cc1,0.62
N#Cc1cccc(-c2ccc(C3[C@@H]4CN(C(=O)Nc5ccc(C(F)(F)F)cc5)C[C@H]3N4)cc2)c1 (stereo partly drawn),-0.29
O=C(C1CCC1)N1C[C@H]2[C@@H](c3ccccc31)[C@@H](CO)N2C(=O)Nc1cccc(F)c1,2.8
COCC(=O)N1CC(=O)N2[C@@H](CO)[C@@H](c3ccc(-c4cccnc4)cc3)[C@@H]2C1,3.4
COc1ccc(-c2ccc([C@H]3[C@@H](CO)N4C(=O)CN(C(=O)c5ccccn5)C[C@@H]34)cc2)cc1,-1.3
C[C@H]1CN([C@@H](C)CO)C(=O)c2cc(NC(=O)C3CCCCC3)ccc2O[C@H]1CN(C)Cc1ccc2c(c1)OCO2,0.36
CCCC#Cc1ccc([C@H]2[C@H]3CN(C(=O)Nc4ccccc4F)CC(=O)N3[C@H]2CO)cc1,-0.058
N#C[C@@H]1[C@@H](c2ccccc2-c2ccccc2F)[C@@H](CO)N1C(=O)c1ccccn1,2
COc1cccc(C#Cc2ccc([C@H]3[C@@H](CO)N4C(=O)CN(C(C)=O)C[C@H]34)cc2)c1,-7.9*
CCc1nc(N2[C@H](CO)[C@@H](c3ccccc3-c3ccc(F)cc3)[C@@H]2C#N)sc1C,-0.48
C[C@@H]1CCCCO[C@H](CN(C)CC2CCCCC2)[C@H](C)CN([C@@H](C)CO)C(=O)c2cc(NC(=O)Nc3ccc(C(F)(F)F)cc3)ccc2O1,0.088
COc1ccc2c3c(n(C)c2c1)[C@H](CO)N(Cc1cccc(Cl)c1)CC31CCN(C(=O)C2CC2)CC1,-1.6
C[C@@H](O)C#Cc1ccc([C@@H]2[C@@H](CO)N3CCCCN(S(=O)(=O)Cc4ccccc4)C[C@H]23)cc1,4.6
Cc1ccccc1-c1ccc([C@@H]2[C@H]3CN(C(=O)c4cccnc4)CC(=O)N3[C@H]2CO)cc1,-20*

# Bioassay records: PubChem BioAssay, Broad Institute
